Screens as filed in PubChem BioAssay.
Cdc42 wt GTP: modulators of GTP binding to wildtype Cdc42, primary screen, biochemical, multiplex bead flow cytometry, Bodipy-GTP | GST-Cdc42 beads; actives lie on both sides | Cell division control protein 42 homolog (Homo sapiens), P60953 | hit rate 0.2% among 190,000 | percent activity (GTP binding), % at 10 µM;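 active = percent activity GTP binding at least 20 points away from the 100% baseline, either down as inhibitor or up as activator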;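 also: median bead fluorescence of bound Bodipy-FL-GTP at 100 nM; 0% = excess unlabeled GTP control and 100% = no compound control; below 100% means less GTP binding so inhibitor and above means activator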
Target sequence (P60953 whole entry, looked up): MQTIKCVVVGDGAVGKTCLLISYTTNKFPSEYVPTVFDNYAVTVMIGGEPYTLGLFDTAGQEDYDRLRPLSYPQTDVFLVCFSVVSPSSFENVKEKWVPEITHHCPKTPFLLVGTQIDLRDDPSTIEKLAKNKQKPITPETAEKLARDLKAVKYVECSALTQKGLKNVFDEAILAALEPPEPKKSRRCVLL
HRas wt GTP bind: modulators of GTP binding to HRas wildtype, primary screen, biochemical, bead-based flow cytometry, multiplex. GST-Ras wt beads, Bodipy-FL-GTP binding; actives lie on both sides. hit rate 0.14% among 190,000. AID 759, 2007. GTPase HRas (Homo sapiens), P01112. GTP binding activity, % at 10 µM;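 active = GTP binding activity at least 20% away from the 100% baseline, either lowered as inhibitor or raised as activator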;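 also: 0% = unlabeled GTP competition control and 100% = no-compound control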
Target sequence (P01112 whole entry, looked up): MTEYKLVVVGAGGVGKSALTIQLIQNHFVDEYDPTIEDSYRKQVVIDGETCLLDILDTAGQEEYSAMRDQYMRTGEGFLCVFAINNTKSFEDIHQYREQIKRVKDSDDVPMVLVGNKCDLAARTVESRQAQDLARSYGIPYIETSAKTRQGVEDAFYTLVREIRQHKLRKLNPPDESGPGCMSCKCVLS
Rab2 wt GTP: modulators of GTP binding to Rab2A wildtype, primary screen, biochemical, dog, bead-based flow cytometry, multiplex; Ras-related protein Rab-2A (Canis lupus familiaris), P61105; GST-Rab2 wt beads, Bodipy-GTP binding; GTP binding activity, % at 10 µM; hit rate 0.19% among 190,000; AID 760, 2007;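 active = GTP binding activity at least 20 points away from 100%, either lowered or raised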;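 also: 0% = beads with excess unlabeled GTP and 100% = no-compound control corrected for plate trend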
Rab7 wt modul: modulators of GTP binding to Rab7, primary screen, biochemical, wildtype, multiplex bead flow cytometry | GTP binding activity (percent of control), % at 10 µM | Rab7 GTPase wild type (dog), Bodipy-FL-GTP binding | hit rate 0.055% among 190,000 | GST-Rab7 beads, fluorescent GTP binding; actives lie on both sides; untreated = 100%, excess cold GTP = 0%;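 active = fluorescent GTP binding to Rab7 beads changed by at least 20 points from the 100% baseline, either direction, mostly lower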;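 also: median green fluorescence of bound Bodipy-FL-GTP per Rab7 bead population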
Rac1 wt modul: wildtype Rac1 GTP binding modulators, primary screen, biochemical, GST-Rac1 beads, flow cytometry, multiplex; fluorescent GTP binding; actives lie on both sides; 0 = cold GTP competed, 100 = untreated; GTP binding activity (% of control), % at 10 µM; hit rate 0.27% among 190,000; AID 757, 2007;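 active = GTP binding activity at least 20 points away from the 100% control level, either lower or higher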
Rac1 act GTP bind: GTP binding modulators of activated mutant Rac1, primary screen, biochemical, bead-based flow cytometry, multiplex, fluorescent GTP; GST-Rac1 activated beads; actives lie on both sides; 100% means binding = to untreated wells; percent activity (GTP binding), % at 10 µM; hit rate 0.11% among 190,000; AID 764, 2007;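 active = GTP binding at least 20 percentage points away from the 100% baseline, in either direction, so actives lie on both sides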
* marks the source's active call; other numbers are inactive results; [ ] = remark or other dose. Rows were chosen to be rich in hits. Some 0.37% of all compounds tested hit in one or more screens of this group.

SMILES	Cdc42 wt GTP	HRas wt GTP bind	Rab2 wt GTP	Rab7 wt modul	Rac1 wt modul	Rac1 act GTP bind
Cn1ccnc1C1CCCCN1Cc1nc(-c2ccc(Cl)cc2)no1 (stereo not given)	97.0	95.0	96.0	96.0	97.0	94.0
CCCCn1c(O)c(/C=C/C=C/C=Nc2ccccc2)sc1=S	85.0	83.0	88.0	93.0	84.0	78.0*
CC1Cc2ccccc2N1C(=O)CSc1nnnn1Cc1ccccc1 (stereo not given)	106.0	102.0	99.0	101.0	108.0	98.0
Cc1ccc(Br)cc1S(=O)(=O)N1CCN(c2ccccc2)CC1	100.0	100.0	100.0	103.0	102.0	99.0
Cc1ccc(C)c(N2CCN(C(=O)CN(C)S(=O)(=O)c3ccc4c(c3)CCC(=O)N4)CC2)c1	76.0*	82.0	77.0*	84.0	79.0*	80.0
COc1ccc(/C=N/NC(=O)c2cccc([N+](=O)[O-])c2)cc1OC	95.0	98.0	99.0	109.0	99.0	94.0
Cc1ccc(N=Nc2c(N)[nH]n3c(=O)c4c(nc23)CCCC4)cc1	86.0	86.0	82.0	91.0	75.0*	86.0
CCCc1nc2ccccc2c(=O)n1CC(=O)c1ccccc1	99.0	98.0	97.0	106.0	102.0	96.0
NC(N)=NS(=O)(=O)c1ccc(NC(=S)NC(=O)c2ccc3c(c2)OCO3)cc1	109.0	111.0	114.0	100.0	123.0*[activator]	105.0
COCCNC(=S)Nc1cc(OC)c(OC)cc1C#N	60.0*	67.0*	59.0*	86.0	57.0*	80.0
Cc1ccc(OCc2ccc(C(=O)O)o2)c([N+](=O)[O-])c1	99.0	98.0	98.0	97.0	102.0	96.0
O=C(C1CCCO1)N1CCN(C(=S)Nc2ccccc2C(F)(F)F)CC1 (stereo not given)	108.0	117.0	125.0*[activator]	108.0	109.0	104.0
CC(C)(C)C(=O)OCC1OC(n2cnc(C(N)=O)n2)C(O)C1O (stereo not given)	119.0	110.0	114.0	104.0	120.0*[activator]	103.0
O=S(=O)(Nc1nc2ccccc2[nH]1)c1ccc2ccccc2c1	94.0	93.0	93.0	92.0	95.0	90.0
Cc1ccc(-n2c(SCc3cc(=O)n4ccsc4n3)nnc2-c2cccnc2)c(C)c1	146.0*[activator]	109.0	118.0	108.0	163.0*[activator]	120.0*[activator]
Cc1ccccc1OCCn1cc(C(=O)O)c2ccccc21	123.0*[activator]	124.0*[activator]	126.0*[activator]	122.0*[activator]	151.0*[activator]	128.0*[activator]
N#CCCN1CCN(C2=NC(=O)/C(=C\c3cccs3)S2)CC1	101.0	96.0	98.0	95.0	99.0	95.0
Cc1ccc2c(c1)c1nnc(SCC(=O)Nc3ccccc3C(F)(F)F)nc1n2CC(=O)O	90.0	91.0	89.0	94.0	86.0	91.0
COc1ccc(Cn2c(-c3ccc(C)cc3)nc3c(c(=O)c4ccccc4n3C)c2=O)cc1	94.0	98.0	96.0	101.0	108.0	96.0
CS(=O)(=O)c1ccc(C(=O)OCC(=O)NC(=O)C2CCCCC2)cc1[N+](=O)[O-]	68.0*	87.0	82.0	100.0	89.0	71.0*
N=C1/C(=C\c2ccc(SCc3ccco3)o2)C(=O)N=C2SC=NN12	72.0*	74.0*	77.0*	88.0	76.0*	81.0
CCNC(=O)COC(=O)COc1ccc(Cl)cc1C	102.0	101.0	102.0	98.0	105.0	100.0
Cc1ccc(C)c(OCCn2cc(C(=O)O)c3ccccc32)c1	140.0*[activator]	129.0*[activator]	138.0*[activator]	136.0*[activator]	170.0*[activator]	136.0*[activator]
COc1cc(/C=N/NC(=O)CCN2CCN(Cc3ccccc3)CC2)cc(OC)c1OC	99.0	100.0	101.0	97.0	100.0	101.0
